PubChem BioAssay (NCI)
This is part of a sample that, as a whole, favours compounds with a hit. Of some 79,000 tested, about 15% had one in any assay. Unmarked numbers belong to inactive results. Activity calls are given as the source filed them. No stated cut-off is given here; in the data, active means growth inhibition above about 70%; inactive means the rest.

Test: NCI Yeast Anticancer Drug Screen. Data for the bub3 strain (AID 167)
Conditions: S. cerevisiae bub3 mutant strain, at 50.0 µM (retest, dose inferred, filed as 5.0), active compounds read high
Method in brief: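 Yeast carrying a defined mutation is treated with each compound, and growth is compared with that of vehicle-exposed cells to give inhibition.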
`CCOP(=O)(OCC)C(Cc1ccccc1)N=C(c1ccccc1)c1ccccc1` (centres undefined) gave a growth inhibition of -11%. `CCc1ncnc2cc(OCC3CO3)c(OC)cc12` (centres undefined) gave a growth inhibition of 47%. For `CCOC(=O)[C@H]1Nc2ccccc2C2c3ccccc3CC21` (some centres undefined), the growth inhibition was 75% (active). In the case of `O=CNc1ccc2c(c1)C(=O)c1ccccc1-2`, the growth inhibition is reported as 66%. With `CCOc1ccc2c(c1)c(CC(=O)O)cn2C` the growth inhibition was 81% (active). In the case of `OC1CSCCCSCCSCCCSC1`, the growth inhibition is reported as 82% (active). In the case of `N#Cc1c(N)[nH]c2ccc(Sc3ccccc3)cc12`, the growth inhibition is reported as 51%. With `Cc1ccc(-c2ccc(Nc3c4ccccc4nc4ccccc34)cc2)cn1` the growth inhibition was 84% (active). With `c1ccc2c(c1)NC(NC1Nc3ccccc3N1)N2` the growth inhibition was 70% (active). Work on `OC(COc1cccc2ccccc12)CN1CCOCC1` (centres undefined) yielded a growth inhibition of 60%. In the case of `CCC/C(Cl)=N\OC(=O)Nc1ccc(Br)cc1`, the growth inhibition is reported as 99% (active). `COc1ccc(/C=C2\SC(=S)N(/C=C/c3nc4ccccc4[nH]c3=O)C2=O)cc1OC` gave a growth inhibition of 4%. In the case of `O=C(NNc1ccnc2cc(Cl)ccc12)/C(=C\c1ccccc1Cl)NC(=O)c1ccccc1`, the growth inhibition is reported as 80% (active). For `CSC1=NNC(SC)=NN1`, the growth inhibition was 99% (active). `Cc1c(C2=C(Br)C(=O)N(C)C2=O)c(=O)n(C)c(=O)n1C` gave a growth inhibition of 57%. With `NCCNc1ccc(NCCN)c2c1C(=O)c1c(O)ccc(O)c1C2=O` the growth inhibition was 70% (active). In the case of `Cn1c(=O)c(-c2ccccc2)c(N=[N+]=[N-])c2ccccc21`, the growth inhibition is reported as 95% (active). With `CCCCCCCCCCCCCCCCCCOCC(O)COP(=O)(O)OCC1OC(n2cc(F)c(=O)[nH]c2=O)CC1O` (centres undefined) the growth inhibition was 91% (active). Work on `CCS(=O)(=O)c1ccc(/C=C/C=N/NC(=S)NCC(C)C)cc1` yielded a growth inhibition of 50%. `CCC(=O)Oc1c(Cl)cc(Cl)c2ccccc12` gave a growth inhibition of -5%. For `COc1cc2c3c(cccc3c1)C(=O)N(CCN(C)C)C2=O`, the growth inhibition was 21%. With `CN(C)c1ccc(C(C#N)=C(C#N)C#N)cc1` the growth inhibition was 77% (active). Compound `O=C(CCCN1CCC2(CC1)CC(=O)N(N1CCCCCC1)C2=O)c1ccc(F)cc1` has a growth inhibition of 41%. For `O=C1C2C(C(=O)N1c1ccc(OCc3ccccc3)cc1)C1c3ccccc3C2C2CCCCN21` (centres undefined), the growth inhibition was 47%. In the case of `CCN(CC)CCC(=O)c1ccc(Oc2ccc(F)cc2)cc1`, the growth inhibition is reported as 47%. For `O=Nc1c(NO)ccc2nn(-c3ccccc3)nc12`, the growth inhibition was 99% (active). `CC(=O)SCCC[Si](C)(C)CCCSC(C)=O` showed a growth inhibition of 61%. In the case of `O=C(O)C1CCCCC1c1c2ccc(=O)c(O)c-2oc2c(O)c(O)ccc12` (centres undefined), the growth inhibition is reported as 80% (active). With `Cc1ccc(NN(NC(=O)OC(C)C)C(=O)OC(C)C)cc1` the growth inhibition was 38%. For `O=C1c2ccccc2C(=O)c2cc(CBr)ccc21`, the growth inhibition was 79% (active). `Cc1c(C(Cc2ccccc2N(C)C(=O)/C=C\C(=O)O)c2c[nH]c3ccccc23)c2ccccc2n1C` (centres undefined) showed a growth inhibition of -6%. With `CC(C)/C(Cl)=N\OC(=O)Nc1ccc(F)cc1` the growth inhibition was 83% (active). For `O=C1OC(=O)C2CCCC3CCCC1C32` (centres undefined), the growth inhibition was 99% (active). With `CCOC(=O)C(NC(=O)c1ccccc1)(N1CCN(c2cc3c(cc2F)c(=O)c(C(=O)O)cn3C2CC2)CC1)C(F)(F)F` (centres undefined) the growth inhibition was 3%. With `COc1ccc(NC(=S)N/N=C(\c2ccccc2)c2ccccn2)cc1` the growth inhibition was 90% (active). With `C=CCC1=C(C)C(OC(=O)/C=C/c2ccccc2)CC1=O` (centres undefined) the growth inhibition was 79% (active). For `NNc1c(F)c(F)cc(F)c1F`, the growth inhibition was 70% (active). Work on `COP(=O)(OC)/C(=C\C1=CN(C(c2ccccc2)(c2ccccc2)c2ccccc2)CN1)NC=O` yielded a growth inhibition of 2%. Work on `COC(=O)c1cc(-c2ccc(C)cc2)[nH]c(=O)c1C#N` yielded a growth inhibition of 16%.
